ChEMBL document CHEMBL3988442, “University of Dundee, Small-Polar-MMV Screening Library” (2021)
For some assays here: Potency and affinity values are given separately.

What was measured:
Design in all cases: scale not given: direction of the effect not stated beside the values
[1] = biological target: Protein translocase subunit SecA (Escherichia coli (strain K12)) (UniProt P10408); experiment: Assay to Identify E. coli SecA ATPase Inhibitors; assay type: functional; conditions: 30 µM
[2] = biological target: T1, Ubiquitin-activating enzyme e1, putative (Leishmania donovani (strain BPK282A1)) (UniProt E9BSI1); experiment: Leishmania donovani Ubiquitin Activating Enzyme (LdE1); assay type: functional; conditions: 30 µM
T1 sequence (whole entry): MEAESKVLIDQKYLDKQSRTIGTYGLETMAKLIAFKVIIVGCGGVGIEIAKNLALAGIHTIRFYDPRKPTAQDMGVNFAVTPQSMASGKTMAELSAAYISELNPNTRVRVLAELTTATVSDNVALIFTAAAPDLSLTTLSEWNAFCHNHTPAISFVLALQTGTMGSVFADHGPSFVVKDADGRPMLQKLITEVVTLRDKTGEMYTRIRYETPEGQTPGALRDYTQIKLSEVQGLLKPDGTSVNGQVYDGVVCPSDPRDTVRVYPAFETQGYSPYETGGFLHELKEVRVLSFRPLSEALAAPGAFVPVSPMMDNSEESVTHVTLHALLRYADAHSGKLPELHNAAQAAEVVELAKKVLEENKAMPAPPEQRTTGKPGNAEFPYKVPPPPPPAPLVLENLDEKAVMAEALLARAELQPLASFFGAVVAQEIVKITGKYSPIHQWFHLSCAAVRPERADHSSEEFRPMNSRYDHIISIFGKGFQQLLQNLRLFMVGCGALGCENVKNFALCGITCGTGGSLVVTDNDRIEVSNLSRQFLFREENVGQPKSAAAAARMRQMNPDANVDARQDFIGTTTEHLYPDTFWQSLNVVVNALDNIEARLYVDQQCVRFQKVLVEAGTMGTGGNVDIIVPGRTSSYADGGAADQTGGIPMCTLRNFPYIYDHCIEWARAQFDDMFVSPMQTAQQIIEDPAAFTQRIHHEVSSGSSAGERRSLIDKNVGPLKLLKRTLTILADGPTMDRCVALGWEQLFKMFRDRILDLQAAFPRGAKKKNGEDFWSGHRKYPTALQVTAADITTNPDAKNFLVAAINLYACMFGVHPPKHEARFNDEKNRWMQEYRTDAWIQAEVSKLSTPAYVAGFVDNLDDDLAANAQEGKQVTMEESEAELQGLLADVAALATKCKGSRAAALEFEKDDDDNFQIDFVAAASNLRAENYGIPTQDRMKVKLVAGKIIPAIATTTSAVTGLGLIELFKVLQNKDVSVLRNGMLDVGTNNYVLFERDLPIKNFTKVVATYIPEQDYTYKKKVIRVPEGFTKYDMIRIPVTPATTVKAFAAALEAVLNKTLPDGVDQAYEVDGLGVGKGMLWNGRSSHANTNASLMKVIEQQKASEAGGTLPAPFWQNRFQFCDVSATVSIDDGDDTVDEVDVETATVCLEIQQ

[3] = biological target: AMP-activated protein kinase, AMPK (Homo sapiens) (UniProt P54646+O43741+P54619+Q9UGJ0+Q9Y478+Q13131+Q9UGI9); experiment: AMP-dependent Kinase enzyme assay. An in vitro enzyme assay that detects ADP turnover that is directly proportional to AMPK activity. This uses naive AMPK that is activated during the assay with MK-8722; assay type: functional; conditions: 30 µM
[4] = biological target: Sialic acid-binding Ig-like lectin 9 (Homo sapiens) (UniProt Q9Y336); experiment: Hs-Siglec9 ALPHAscreen SOP 20170721; conditions: 10 µM
Chain of Sialic acid-binding Ig-like lectin 9 (Homo sapiens) (Q9Y336 whole entry): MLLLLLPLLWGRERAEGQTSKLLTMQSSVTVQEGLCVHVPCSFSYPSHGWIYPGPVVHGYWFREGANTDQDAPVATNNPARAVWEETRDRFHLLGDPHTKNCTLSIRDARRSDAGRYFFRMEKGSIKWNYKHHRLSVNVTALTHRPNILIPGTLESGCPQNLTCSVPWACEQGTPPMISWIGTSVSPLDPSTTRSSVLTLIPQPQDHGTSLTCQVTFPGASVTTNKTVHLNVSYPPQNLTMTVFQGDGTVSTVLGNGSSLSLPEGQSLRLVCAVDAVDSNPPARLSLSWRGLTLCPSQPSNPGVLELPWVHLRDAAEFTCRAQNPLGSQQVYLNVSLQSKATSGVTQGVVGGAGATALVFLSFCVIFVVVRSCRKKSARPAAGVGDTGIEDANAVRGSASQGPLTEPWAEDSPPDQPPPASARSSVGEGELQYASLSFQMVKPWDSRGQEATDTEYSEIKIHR

Trypanosoma cruzi = experiment: Trypanosoma cruzi phosphomannomutase and mannose-1-phosphate guanylyltransferase assay; assay type: functional; conditions: 10 µM
[5] = biological target: T2, Arginase-2, mitochondrial (Homo sapiens) (UniProt P78540); experiment: in vitro enzyme assay to detect the production of urea directly proportional to the activity of Arginase II; assay type: functional; conditions: 33.3 µM; note: in the data most compounds retested in dose-response had high values
T2 sequence (whole entry): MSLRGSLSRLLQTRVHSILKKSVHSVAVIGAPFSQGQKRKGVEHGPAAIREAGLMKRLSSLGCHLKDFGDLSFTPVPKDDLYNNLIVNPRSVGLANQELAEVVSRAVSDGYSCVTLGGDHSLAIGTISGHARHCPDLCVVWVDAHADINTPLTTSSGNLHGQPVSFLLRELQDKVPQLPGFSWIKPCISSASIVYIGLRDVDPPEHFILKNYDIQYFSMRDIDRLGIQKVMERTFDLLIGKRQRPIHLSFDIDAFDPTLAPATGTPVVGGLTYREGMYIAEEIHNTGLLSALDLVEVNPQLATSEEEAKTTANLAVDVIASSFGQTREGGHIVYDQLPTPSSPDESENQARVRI

[6] = biological target: T3, Proteasome subunit beta (Trypanosoma cruzi) (UniProt O96673); experiment: Trypanosoma cruzi proteasome chymotrypsin-like activity (TcProtChymo) assay.; note: in the data most compounds retested in dose-response had high values; assay type: functional; conditions: 9.37 µM
T3 sequence (whole entry): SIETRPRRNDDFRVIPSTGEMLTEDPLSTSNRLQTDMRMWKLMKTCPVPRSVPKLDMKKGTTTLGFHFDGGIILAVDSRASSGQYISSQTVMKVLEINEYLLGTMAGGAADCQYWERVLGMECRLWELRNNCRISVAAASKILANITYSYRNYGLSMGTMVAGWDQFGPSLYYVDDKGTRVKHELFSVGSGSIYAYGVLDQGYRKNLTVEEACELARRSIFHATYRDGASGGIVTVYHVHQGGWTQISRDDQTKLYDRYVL

Homo sapiens = species on record: Homo sapiens; experiment: To identify inhibition of the IFN signalling (Jak-Stat) pathway via expression of an eGFP reporter gene under the control of an IFN-stimulated response element (ISRE) containing MxA promoter.; assay type: functional; conditions: 30 µM
[7] = biological target: T4, Tyrosyl-tRNA synthetase, putative (Trypanosoma cruzi (strain CL Brener)) (UniProt Q4DSP6); experiment: Trypanosoma cruzi tyrosyl tRNA synthetase (TcYRS) _High Tyrosine SOP; assay type: functional; conditions: 30 µM; note: in the data most compounds retested in dose-response had high values
T4 sequence (whole entry): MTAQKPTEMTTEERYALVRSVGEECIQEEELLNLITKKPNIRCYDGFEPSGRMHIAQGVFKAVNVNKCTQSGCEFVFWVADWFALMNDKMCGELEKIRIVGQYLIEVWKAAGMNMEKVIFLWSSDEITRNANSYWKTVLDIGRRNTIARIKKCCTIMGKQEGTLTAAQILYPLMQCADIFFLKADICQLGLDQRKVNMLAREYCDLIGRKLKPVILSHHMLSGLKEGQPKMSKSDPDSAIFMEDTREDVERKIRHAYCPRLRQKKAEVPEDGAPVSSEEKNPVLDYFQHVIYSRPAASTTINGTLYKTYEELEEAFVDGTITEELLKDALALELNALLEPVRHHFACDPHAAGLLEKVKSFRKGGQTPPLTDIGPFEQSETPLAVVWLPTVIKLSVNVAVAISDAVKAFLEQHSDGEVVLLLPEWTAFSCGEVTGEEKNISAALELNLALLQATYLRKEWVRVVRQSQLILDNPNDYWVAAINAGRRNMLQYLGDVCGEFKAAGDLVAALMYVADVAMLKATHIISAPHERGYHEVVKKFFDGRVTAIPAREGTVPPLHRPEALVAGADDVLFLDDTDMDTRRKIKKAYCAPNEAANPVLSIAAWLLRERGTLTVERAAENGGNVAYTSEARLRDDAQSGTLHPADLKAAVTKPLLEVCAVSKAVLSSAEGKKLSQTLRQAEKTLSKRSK

[8] = biological target: T4, Tyrosyl-tRNA synthetase, putative (Trypanosoma cruzi (strain CL Brener)); experiment: Trypanosoma cruzi tyrosyl tRNA synthetase (TcYRS) SOP; assay type: functional; conditions: 30 µM
[9] = biological target: Chromo domain-containing protein 1 (Saccharomyces cerevisiae (strain ATCC 204508 / S288c) (Baker's yeast)) (UniProt P32657); experiment: ScCHD-1 Enzyme Inhibition Assay; assay type: functional; conditions: 30 µM; note: in the data most compounds retested in dose-response had high values
Chain of Chromo domain-containing protein 1 (Saccharomyces cerevisiae (strain ATCC 204508 / S288c) (Baker's yeast)) (P32657 whole entry, the tested form may be a part): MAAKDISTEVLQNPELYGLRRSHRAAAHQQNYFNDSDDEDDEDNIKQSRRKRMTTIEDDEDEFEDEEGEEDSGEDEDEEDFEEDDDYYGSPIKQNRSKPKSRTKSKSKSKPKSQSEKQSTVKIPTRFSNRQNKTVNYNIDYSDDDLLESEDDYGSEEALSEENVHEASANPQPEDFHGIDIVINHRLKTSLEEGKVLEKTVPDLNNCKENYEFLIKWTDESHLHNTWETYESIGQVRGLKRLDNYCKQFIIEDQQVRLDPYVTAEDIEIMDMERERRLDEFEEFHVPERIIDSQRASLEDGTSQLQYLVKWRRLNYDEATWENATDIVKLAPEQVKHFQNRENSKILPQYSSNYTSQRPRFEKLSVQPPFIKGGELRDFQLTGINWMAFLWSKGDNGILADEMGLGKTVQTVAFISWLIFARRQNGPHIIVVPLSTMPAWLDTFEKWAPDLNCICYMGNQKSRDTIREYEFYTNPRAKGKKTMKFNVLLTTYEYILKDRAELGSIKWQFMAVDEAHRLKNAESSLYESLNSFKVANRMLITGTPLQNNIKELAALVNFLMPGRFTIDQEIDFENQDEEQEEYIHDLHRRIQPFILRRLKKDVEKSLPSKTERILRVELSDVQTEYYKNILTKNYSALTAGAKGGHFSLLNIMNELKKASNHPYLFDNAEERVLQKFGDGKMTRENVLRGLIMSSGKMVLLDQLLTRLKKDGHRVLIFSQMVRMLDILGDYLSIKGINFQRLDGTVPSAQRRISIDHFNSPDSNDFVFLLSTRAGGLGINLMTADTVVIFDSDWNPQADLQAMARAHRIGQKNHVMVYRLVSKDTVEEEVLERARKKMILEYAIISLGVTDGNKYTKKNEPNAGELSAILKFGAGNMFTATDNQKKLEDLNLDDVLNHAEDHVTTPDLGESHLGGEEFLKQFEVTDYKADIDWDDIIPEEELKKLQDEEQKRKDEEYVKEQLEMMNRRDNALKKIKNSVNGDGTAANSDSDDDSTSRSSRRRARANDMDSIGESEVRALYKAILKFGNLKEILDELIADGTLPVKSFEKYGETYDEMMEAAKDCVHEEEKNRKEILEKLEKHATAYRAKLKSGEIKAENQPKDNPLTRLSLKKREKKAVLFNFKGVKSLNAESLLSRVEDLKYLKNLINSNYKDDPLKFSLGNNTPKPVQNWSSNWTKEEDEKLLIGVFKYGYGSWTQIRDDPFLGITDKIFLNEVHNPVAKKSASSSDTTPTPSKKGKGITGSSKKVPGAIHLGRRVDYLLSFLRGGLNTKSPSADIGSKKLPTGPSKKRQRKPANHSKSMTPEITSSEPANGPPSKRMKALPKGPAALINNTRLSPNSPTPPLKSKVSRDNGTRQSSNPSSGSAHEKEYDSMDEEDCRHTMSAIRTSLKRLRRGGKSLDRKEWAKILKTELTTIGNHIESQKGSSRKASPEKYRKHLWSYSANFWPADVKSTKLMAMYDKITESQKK

Chain of Protein translocase subunit SecA (Escherichia coli (strain K12)) (P10408 whole entry): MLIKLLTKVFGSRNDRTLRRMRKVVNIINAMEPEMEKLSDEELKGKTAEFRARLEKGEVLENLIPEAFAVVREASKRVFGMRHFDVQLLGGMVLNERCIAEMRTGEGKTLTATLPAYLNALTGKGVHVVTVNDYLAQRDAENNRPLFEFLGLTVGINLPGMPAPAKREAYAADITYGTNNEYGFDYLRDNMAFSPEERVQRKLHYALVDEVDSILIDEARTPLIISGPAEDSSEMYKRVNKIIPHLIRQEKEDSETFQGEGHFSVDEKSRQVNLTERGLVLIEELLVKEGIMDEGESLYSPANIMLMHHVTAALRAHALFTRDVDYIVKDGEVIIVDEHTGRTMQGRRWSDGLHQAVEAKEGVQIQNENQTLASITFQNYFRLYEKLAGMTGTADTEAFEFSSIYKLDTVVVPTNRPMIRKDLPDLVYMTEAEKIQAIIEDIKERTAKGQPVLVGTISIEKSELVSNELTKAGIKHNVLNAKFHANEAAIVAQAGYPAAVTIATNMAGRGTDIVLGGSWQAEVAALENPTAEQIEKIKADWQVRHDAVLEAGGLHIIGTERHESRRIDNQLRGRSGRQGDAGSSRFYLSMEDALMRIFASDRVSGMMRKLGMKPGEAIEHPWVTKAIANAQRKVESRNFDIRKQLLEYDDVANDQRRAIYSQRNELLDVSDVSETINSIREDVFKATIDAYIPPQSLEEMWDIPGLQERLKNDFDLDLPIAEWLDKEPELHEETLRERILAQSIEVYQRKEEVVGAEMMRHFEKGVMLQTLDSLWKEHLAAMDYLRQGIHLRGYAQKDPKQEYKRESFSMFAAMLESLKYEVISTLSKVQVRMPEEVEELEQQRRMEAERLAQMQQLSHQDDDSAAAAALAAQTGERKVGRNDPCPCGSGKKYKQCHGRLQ

Row | Structure (SMILES) | Percent Effect [1] [%] | Percent Effect [2] [%] | Percent Effect [3] [%] | Percent Effect [4] [%] | Percent Effect (Trypanosoma cruzi) [%] | Percent Effect [5] [%] | Percent Effect [6] [%] | Percent Effect (Homo sapiens) [%] | Percent Effect [7] [%] | Percent Effect [8] [%] | Percent Effect [9] [%]
1 | COc1ccc(CN2CCC(O)CC2)c(OC)c1 | -2.06 | 0 | -1.5 | 2.82 | 1.93 | -1.91 | 4.83 | 13.4 | 2.65 | 9.76 | -0.716
2 | CC(C)c1nnc2ccc(N3CCC(C(N)=O)CC3)nn12 | -7.89 | 1.33 | 11.2 | 0.782 | -4.52 | -8.63 | 3.14 | -2.58 | -1.06 | 0 | -7.68
3 | CCN(Cc1cccc(Cl)c1)Cc1nc2c(cnn2C)c(=O)[nH]1 | -5.2 | 15.6 | 3.13 | -4.85 | -0.49 | -1.47 | 15.4 | -5.75 | 3.81 | 18.8 | -17.4
4 | COc1cccc(CNC(=O)C(c2cccc(F)c2)N2CCOCC2)c1 (configuration not stated) | -6.42 | 18.4 | -1.09 | 6.14 | 2.82 | -5.92 | 4.12 | 5.78 | 6.38 | 18.2 | -11.1
5 | Cc1nn(C)c2c(N3CCN(C(=O)C4CCC4)CC3)ncnc12 | -0.898 | 9.33 | 2.37 | -1.34 | -6.48 | -2.99 | 13.7 | 14.9 | -15.9 | 15.4 | -9.22
6 | O=C(c1cccc(Cn2ccnc2)c1)N1CCCC(n2ccnc2)C1 (configuration not stated) | -0.331 | 16.2 | -8.78 | 1.96 | 5.11 | -2.4 | 7 | 29 | 5.94 | 25.6 | -6.66
7 | Cc1cc(N2CCCC2c2cnccn2)ncn1 (configuration not stated) | -2.62 | 6.76 | 8.11 | 0.00484 | -2.37 | 0.696 | 7.02 | 5.1 | 8.6 | 14.3 | -2.99
8 | CCC1=N[C@@]2(CC[C@@H]3CN(C(=O)Nc4ccc(F)cc4)C[C@@H]32)C(=O)N1 | -5.91 | 5.41 | -0.761 | -2.41 | 7.42 | -2.5 | 13.1 | -26.3 | 7.92 | 8.54 | -6.29
9 | Cc1noc2nc(C3CCN(Cc4ccncc4)CC3)cc(C(F)F)c12 | -9.38 | 1.35 | 1.21 | -1.72 | -0.79 | -4.41 | -4.99 | 39.2 | 2.15 | -1.3 | -4.82
10 | CN(Cc1nc(N)c2ccccc2n1)CC1CCCN1c1cccnn1 (configuration not stated) | -6.24 | 5.2 | 2.23 | -2.05 | 11.8 | -2.32 | 13.2 | -8.77 | 6.67 | 18.8 | -22.9
11 | Cn1ncc2c1C(COCC1CC1)CN(Cc1ccc(F)cc1)C2 (configuration not stated) | -0.87 | 18.9 | 3.73 | -11.9 | -1.07 | 0.955 | 8.12 | 23.2 | 2.16 | 15.4 | -6.67
12 | Cc1noc(C(C)C)c1C(=O)NCc1cc(F)cc(F)c1 | -3.99 | 15.6 | 7.66 | -1.87 | -7.12 | 3.92 | 11.5 | 17.8 | 3.88 | 14.6 | -9.23
13 | Cc1noc(CCCC(=O)NC(C)c2cccnc2)n1 (configuration not stated) | 0.699 | 13.2 | 0.237 | 0.605 | -5.83 | 5.75 | 8.86 | 21.4 | 8.33 | 12.2 | -6.49
14 | CCC(C)(C)NC(=O)Cn1nc(C)nc1-c1cccc(C)c1 | -4.79 | 20.8 | 3.98 | -4.39 | -3 | 1.07 | 7.26 | 14.5 | 9.71 | 21.9 | -6.87
15 | CC(C)c1cnc(CNc2c(F)cccc2-n2cccn2)o1 | 1.05 | -1.39 | -3.66 | 6.14 | 1.26 | 12.4 | 11.2 | -14.6 | -1.05 | 0 | 0.741
16 | CCc1ccccc1-n1nnc(C(=O)O)c1-c1ccccn1 | -2.26 | 13.2 | 1.03 | -0.0352 | 1.85 | 1.18 | 23.5 | -17.6 | 4.25 | 13 | -6.21
17 | Cc1cccc(COC[C@]23COC[C@H]2CN(C(=O)c2ccsc2)C3)n1 | -1.49 | 5.41 | 1.58 | 0.368 | 1.95 | 27.9 | 10.9 | -2.76 | 8.91 | 13.4 | -5.97
18 | CCNC(=O)c1nnn(Cc2ccccc2)c1OC | -3.93 | 1.33 | 3.51 | 5.7 | -0.197 | -8.63 | 7.95 | -9.5 | 5.29 | 7.69 | -2.11
19 | CC(C)c1ccc(CN2CCC3(CCCN(c4nncs4)C3)C2)cc1 (configuration not stated) | -5.12 | 2.7 | -2.41 | 37.5 | 9.87 | -1.74 | 1.97 | -25 | 4.3 | 13.6 | -4.2
20 | c1ccc(NCc2cn3c(n2)CN(Cc2cccnc2)CC3)nc1 | -5.07 | 13.5 | 2.94 | -3.31 | -2.83 | 4.78 | 23.6 | 4.12 | -1.08 | 10.3 | 0.00712
21 | O=C(NCC1CCN(Cc2ccsc2)CC1)NC1CC1 | 1.05 | 7.79 | 2.27 | -0.902 | -5.62 | 14.8 | 17.2 | 10.3 | 2.12 | 6.41 | -5.17
22 | O=C(c1nc(=O)[nH][nH]1)N1CCCC(c2cc(C(F)(F)F)[nH]n2)C1 (configuration not stated) | -9.02 | -8.11 | -7.65 | 26.3 | 11.2 | 2.77 | 10.8 | 15.2 | 5.94 | 13.4 | -7.89
